Inconclusive results are not listed. Activity calls are given as the source filed them. The calls were made as follows, unless noted: active = hit-call score of the fitted dose curve at least 0.9, where 1 is the maximum; inactive = score below 0.9.
Legend:
[1] = CCTE_Shafer_MEA_dev_mutual_information_norm: CCTE's Neural Network Formation Assay for Mutual Information Normalization, Shafer Lab (AID 2284091)
How it was run: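 Shared information across electrodes, tracked on days 5, 7, 9 and 12 of network development and collapsed as trapezoidal area under the curve. Rat cortical cultures were treated continuously from plating, with treatment renewed at feeds on DIV 5 and 9; DMSO baseline, negative-direction fit.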

[2] = CCTE_Shafer_MEA_dev_correlation_coefficient_mean: CCTE's Neural Network Formation Assay for Mean Correlation Coefficient, Shafer Lab (AID 2284093);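 also: well mean pairwise spike train correlation integrated as AUC over recording days 5 to 12; potency fitted for loss of correlation relative to DMSO vehicle wells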
How it was run: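 Rat cortical cultures, 1.5 x 10^5 cells/well, dosed from day 0 for 12 days. Spontaneous spikes recorded DIV 5/7/9/12; electrode-pair correlation coefficients averaged, AUC taken. Fit in loss direction vs DMSO.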

[3] = UKN2_HCS_IMR90_neural_migration: University of Konstanz (UKN) Leist Lab Neural Crest Cell Migration Assay in human induced IMR90 Pluripotent Stem Cells (UKN2) (AID 2284204); conditions: actives raise or lower the signal
How it was run: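 High-content imaging of calcein-AM and Hoechst stained cells quantifies migration into a stopper-defined gap after 24 h compound exposure. Neural crest cells from IMR90 iPSC migrated 24 h in EGF/FGF N2-S medium before dosing; DMSO baseline.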

[4] = IUF_NPC1b_proliferation_BrdU_72hr: Leibniz Research Institute for Environmental Medicine (IUF) 72-hour Neural Progenitor Cell Bromodeoxyuridine (BrdU) Proliferation Assay (NPC1b) (AID 2284207)
How it was run: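 Human fetal cortex-derived (GW 16-19) neural progenitor spheres, 0.25-0.35 mm, one per well in EGF/FGF proliferation medium, exposed to compound for 72 h at 37C, pH 7.2-7.6. BrdU incorporation over the final 16 h read by luminescence ELISA, relative to DMSO.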

[5] = IUF_NPC1a_proliferation_area_72hr: Leibniz Research Institute for Environmental Medicine (IUF) 72-hour Neural Progenitor Cell Proliferation Area Assay (NPC1a) (AID 2284208)
How it was run: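 Measured in 3D suspension: each well held one primary hNPC sphere grown with EGF and FGF at pH 7.2-7.6. Compound stayed on for 72 h, then area was imaged; spheres lacking growth factors defined reduced proliferation.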

[6] = IUF_NPC1_viability_72hr: Viability Assessment at 72 hours in the Leibniz Research Institute for Environmental Medicine (IUF) Neural Progenitor Cell Proliferation Assay (NPC1) (AID 2284209)
How it was run: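 Spheres of primary human neural progenitors were plated singly in proliferation medium and treated for 72 h. Mitochondrial reduction of resazurin was then measured by fluorescence and analysed against DMSO controls.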

[7] = UKN2_HCS_IMR90_cell_viability: Viability Assessment in the University of Konstanz (UKN) Leist Lab Neural Crest Cell Migration Assay in human induced IMR90 Pluripotent Stem Cells (UKN2) (AID 2284233);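 also: cells exposed to compound for 24 h after a 24 h migration phase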
How it was run: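 After calcein-AM/Hoechst staining, viability is quantified by high-content fluorescence imaging, relative to DMSO, in iPSC (IMR90)-derived neural crest cells. Exposure lasts 24 h, starting after a 24 h migration period on PLO/laminin/fibronectin coating.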

[8] = IUF_NPC2c_oligodendrocyte_migration_120hr: Leibniz Research Institute for Environmental Medicine (IUF) 120-hour Neural Progenitor Cell Migration Assay for Oligodendrocyte Migration (NPC2c) (AID 2284297);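 also: O4-positive oligodendrocyte migration distance divided by radial glia migration distance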
How it was run: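 Using fetal brain neural progenitor spheres differentiating in N2 medium at 37C, compounds were present for 120 h. Oligodendrocyte migration distance, normalized to radial glia migration, was measured from imaged O4 staining.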

[9] = IUF_NPC2a_radial_glia_migration_120hr: Leibniz Research Institute for Environmental Medicine (IUF) 120-hour Neural Progenitor Cell Migration Assay for Radial Glia Migration (NPC2a) (AID 2284298)
How it was run: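 Exposure of 0.3 mm primary hNPC spheres runs day 0 to 120 h with a half-volume medium change at day 3. Fixed cells get Hoechst staining; high-content analysis of nuclear positions yields radial glia migration distance per well, compared against DMSO controls.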

[10] = IUF_NPC2a_radial_glia_migration_72hr: Leibniz Research Institute for Environmental Medicine (IUF) 72-hour Neural Progenitor Cell Migration Assay for Radial Glia Migration (NPC2a) (AID 2284299)
How it was run: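 Single 0.3 mm neurospheres were plated per well in N2 differentiation medium and exposed from the start of differentiation. After 72 hours, brightfield images were taken and radial glia migration from the sphere core edge was measured manually in four directions, averaged per well.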

[11] = IUF_NPC2b_neuronal_migration_120hr: Leibniz Research Institute for Environmental Medicine (IUF) 120-hour Neural Progenitor Cell Migration Assay for Neuron Migration (NPC2b) (AID 2284300)
How it was run: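 Fetal human NPC spheres migrate on PDL/laminin during 120 h compound treatment; neuronal migration distance, glia-normalized, scored versus DMSO control.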

[12] = IUF_NPC3_neuronal_differentiation_120hr: Leibniz Research Institute for Environmental Medicine (IUF) 120-hour Neuronal Differentiation Assay (NPC3) (AID 2284301)
How it was run: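 Value is percent TUBB3-positive neurons among Hoechst-stained nuclei in the migration area, scored by trained CNN after 120 h differentiation. Primary hNPC spheres on poly-D-lysine/laminin, N2 medium, continuous dosing from day 0, half-refeed day 3; DMSO reference.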

[13] = IUF_NPC4_neurite_length_120hr: Leibniz Research Institute for Environmental Medicine (IUF) 120-hour Neuronal Morphology Assay for Neurite Length (NPC4) (AID 2284302)
How it was run: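 Neurite length, the mean in um across TUBB3-stained neurons, is derived by skeletonization of high-content images after 120 h differentiation. Compound exposure, 7 concentrations plus solvent control, ran from plating of hNPC spheres on poly-D-lysine/laminin, with medium half-replaced on day 3.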

[14] = IUF_NPC5_oligodendrocyte_differentiation_120hr: Leibniz Research Institute for Environmental Medicine (IUF) 120-hour Oligodendrocyte Differentiation Assay (NPC5) (AID 2284304; active = hit-call score of the fitted dose curve at least 0.9, where 1 is the maximum;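 also: primary human fetal neural progenitor spheres plated to migrate and differentiate; share of O4-positive cells among Hoechst nuclei found by CNN image analysis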)
How it was run: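 After plating on poly-D-lysine/laminin, fetal-derived hNPC spheres differentiated for 120 h at 37C in compound-containing N2 medium, refreshed by half on day 3. O4 immunostaining over Hoechst nuclei in the migration zone gave oligodendrocyte percentage relative to DMSO.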

[15] = IUF_NPC4_neurite_area_120hr: Leibniz Research Institute for Environmental Medicine (IUF) 120-hour Neuronal Morphology Assay for Neurite Area (NPC4) (AID 2284305; active = hit-call score of the fitted dose curve at least 0.9, where 1 is the maximum)
How it was run: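 Neurite area (pixels, nuclei excluded) of TUBB3-positive neurons from hNPC spheres differentiating 5 days under continuous exposure at 37 C, 5% CO2. High-content imaging; loss of signal versus DMSO control across 7 concentrations.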

[16] = IUF_NPC2-5_cytotoxicity_72hr: Cytotoxicity Assessment at 72 hours in the Leibniz Research Institute for Environmental Medicine (IUF) Neural Progenitor Cell Migration and Differentiation Assay for Cytotoxicity (NPC2-5) (AID 2284306; active = hit-call score of the fitted dose curve at least 0.9, where 1 is the maximum;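 also: LDH release into supernatant measured by resorufin fluorescence marking membrane damage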)
How it was run: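 Membrane-integrity cytotoxicity at 72 h, read as LDH-driven resorufin fluorescence in supernatant. hNPC spheres from fetal cortex differentiate on coated plates in N2 medium, 37C, 5% CO2; seven serial compound concentrations plus solvent control (DMSO ≤0.1%).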

[17] = IUF_NPC2-5_cytotoxicity_120hr: Cytotoxicity Assessment at 120 hours in the Leibniz Research Institute for Environmental Medicine (IUF) Neural Progenitor Cell Migration and Differentiation Assay (NPC2-5) (AID 2284307; active = hit-call score of the fitted dose curve at least 0.9, where 1 is the maximum)
How it was run: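 Membrane-integrity loss is quantified by LDH in supernatant after five days of exposure of migrating, differentiating human fetal NPC spheres; seven serially diluted concentrations are tested with DMSO kept at or below 0.1%.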

[18] = IUF_NPC2-5_cell_number_120hr: Cell Number Assessment at 120 hours in the Leibniz Research Institute for Environmental Medicine (IUF) Neural Progenitor Cell Migration and Differentiation Assay (NPC2-5) (AID 2284308);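 also: count of Hoechst-stained nuclei in migration zone around plated human neural progenitor spheres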
How it was run: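 Seven-point serial dilutions plus solvent control were applied to plated 0.3 mm hNPC spheres at differentiation start, with medium half-replaced at day 3. Nuclei positive for Hoechst in the migration zone were enumerated at 120 h.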

[19] = IUF_NPC2-5_viability_120hr: Viability Assessment at 120 hours in the Leibniz Research Institute for Environmental Medicine (IUF) Neural Progenitor Cell Migration and Differentiation Assay (NPC2-5) (AID 2284312)
How it was run: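 Alamar blue resorufin fluorescence read after 5 days of differentiation, with compound present from day 0 and replenished at day 3. Primary hNPC spheres on laminin-coated plates, 37C; seven concentrations plus solvent control, fitted against DMSO.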

Measured: AC50

C[n+]1ccc(-c2ccccc2)cc1
active: [2] 8.7 µM | [4] 4.54 µM | [5] 18.7 µM
inactive: all other assays above

From PubChem BioAssay (EPA / NIEHS)
